Screening data from PubChem.
HEK293 tox – Cytotoxic Profiling in HEK 293 Cell Line of Diverse Libraries Using Quantitative High-Throughput Screening. HEK 293 viability, ATP luminescence (CellTiter-Glo), 48-72 h. Potency, µM (doses to about 115 µM), inactives show at the highest dose activity change, negative = cytotoxicity, hits mostly inhibitors. actives 6.6% (n = 94,000). AID 1345083, 2018; further: nearly all actives have a fitted effect of over 60% in size
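Cytotoxicity was scored by loss of ATP-coupled luminescence (CellTiter-Glo) in HEK 293 cells. Compound treatment ran 48 or 72 hr at 37 degree Celsius, 5% CO2, 95% humidity.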
GPT2 inhibitor – Primary qHTS assay for inhibitors of Glutamate pyruvate transaminase 2 (GPT2) | Recombinant GPT2, coupled pyruvate oxidase/HRP Amplex Red fluorescence | Potency, µM (highest dose often 57.7 µM), inactives show top-dose activity change, negative = inhibition, usual class: inhibitors | AID 1671188, 2021 | Alanine aminotransferase 2 (Homo sapiens), Q8TD30 | actives 0.25% (n = 100,000); further: nearly all actives have a fitted effect of over 60% in size
Target sequence (Q8TD30 whole entry, looked up): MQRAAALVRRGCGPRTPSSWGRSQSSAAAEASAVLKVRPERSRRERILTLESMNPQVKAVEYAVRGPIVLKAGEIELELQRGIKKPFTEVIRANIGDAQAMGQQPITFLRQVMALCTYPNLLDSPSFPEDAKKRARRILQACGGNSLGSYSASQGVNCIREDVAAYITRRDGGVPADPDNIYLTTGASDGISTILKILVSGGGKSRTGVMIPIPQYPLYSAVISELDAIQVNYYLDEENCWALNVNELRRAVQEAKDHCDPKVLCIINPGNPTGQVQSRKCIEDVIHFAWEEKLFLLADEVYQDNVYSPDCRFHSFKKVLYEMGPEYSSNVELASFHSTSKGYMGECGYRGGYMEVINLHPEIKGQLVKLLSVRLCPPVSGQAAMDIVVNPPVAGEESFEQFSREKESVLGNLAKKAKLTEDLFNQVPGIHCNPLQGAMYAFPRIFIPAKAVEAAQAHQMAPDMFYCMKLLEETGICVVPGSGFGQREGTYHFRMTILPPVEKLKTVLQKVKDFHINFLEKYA
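Inhibition is scored from Amplex Red fluorescence generated when pyruvate oxidase and HRP act on pyruvate released by GPT2. Reactions contain 10ng/uL enzyme, 250uM a-KG and 2mM L-alanine and run 30 min at room temperature.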
NPR1 antag – Natriuretic polypeptide receptor (hNpr1) antagonism - Primary qHTS. AID 1347048, 2019. actives 1.6% (n = 76,000). Potency, µM (top dose mostly 46.3 µM), for inactives: top-dose activity change, negative = inhibition, usual class: inhibitors. Atrial natriuretic peptide receptor 1 (Homo sapiens), P16066. HEK293 hNpr1 GloSensor cGMP, ANP-stimulated luminescence; calls by dose curve; further: nearly all actives have a fitted effect of over 60% in size
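HEK293 cells stably expressing human Npr1 and cGMP GloSensor pGS-40F, loaded 2 h with 2% GloSensor reagent, given compound 30 min at room temperature. Luminescence read before and 20 min after 0.1 nM hNppA.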
FLuc inh – Firefly luciferase inhibition profiling of diverse chemical library using quantitative high-throughput screening. Luciferin 4-monooxygenase (Photinus pyralis), P08659. purified P. pyralis luciferase, luminescence, biochemical. Potency, µM (highest dose often 115 µM), most hits filed as inhibitors. actives 2.5% (n = 76,000); further: nearly all actives have a fitted effect of over 65% in size
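Purified 10nM P. pyralis luciferase with 10uM D-luciferin and 10uM ATP in 50mM Tris acetate pH 7.5, 10mM Mg acetate, 0.01% Tween-20, 0.05% BSA. qHTS titration; luminescence read by CCD imager.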
3T3 cytotox – Cytotoxic Profiling in NIH 3T3 Cell Line of Diverse Libraries Using Quantitative High-Throughput Screening | NIH 3T3 viability, CellTiter-Glo ATP luminescence, 48-72 h | Potency, µM (doses to about 96.7 µM), inactives show at the top dose activity change, negative = cytotoxicity, hits mostly inhibitors | actives 4.3% (n = 94,000) | AID 1345082, 2018; further: nearly all actives have a fitted effect of over 55% in size
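Luminescent ATP readout (CellTiter-Glo, 10 min RT) after 48 or 72 hr compound exposure of NIH 3T3 cells seeded at 400 cells/well in 1536-well format; quantitative HTS.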
An asterisk follows results filed as active; i = inactive; ? = inconclusive; / = no result shown; [ ] = remark or other dose. An excerpt weighted towards active compounds, which were near 10% of everything screened. Unless noted, the call rests on the fitted dose curve; in most records, active means well fitted curve in the direction sought with a large enough effect; inconclusive means small, poorly fitted or top-dose-only effect, or another doubt; inactive means no such curve, though single readings can be large; an effect the other way counts as inactive or inconclusive. On the % scale 0 is the no-effect control and ±100 the full control effect; potency means the concentration at half of the fitted maximal effect.

SMILES	HEK293 tox	GPT2 inhibitor	NPR1 antag	FLuc inh	3T3 cytotox
O=C(c1ccc(Cl)nc1)N1CCC(C(=O)N2CCC(N3CCOCC3=O)CC2)CC1	-22%	i	/	/	-12%
C1=C(c2nc(-c3ccc(N4CCOCC4)cc3)cc3c2ccn3Cc2cccnc2)CCOC1	?	i	-2%	i	?
O=c1c2nc(-c3ccc(O)c(F)c3)ccc2ncn1Cc1ccccn1	-7%[172 µM]	-10%[88.5 µM]	2%[70.6 µM]	i	79µM*
COc1ccc(Nc2ccnc(N3CCC(N[S+](=O)([O-])c4ccc(C)cc4)CC3)n2)cc1	28µM*	i	/	/	25µM*
Cc1ncoc1C(=O)NCc1cc(Cl)cc2c(C)c(-c3ccccc3)[nH]c12	?	i[11.5 µM]	2.8µM*	?	?
Cc1cccc(-c2cccc(CN3CCC(NC(=O)c4ccc(F)cc4)CC3)c2)c1	?	-6%	/	/	?
CN(Cc1cc(C[C@@H]2C[C@H](NCc3cccnc3)C2(C)C)no1)c1ccccc1	63µM*	-4%[88.5 µM]	?	i	?
COc1cccc(-c2cc(-c3c(C)noc3C)c3cncn3c2)c1OC	79µM*	i	0%[70.6 µM]	i	?
Cn1cc(CN2C[C@@H](F)[C@@H](OCc3nc4ccccc4n3C)C2)c2ccccc21	?	3%[88.5 µM]	?	i	?
Cc1ccc2c(n1)N(C)[C@H](CO)CCN(Cc1ccc(OC(F)(F)F)cc1)C2	79µM*	?	4%[70.6 µM]	i	?
COc1ccccc1Nc1ccnc(N2CCCC(C(=O)NC(C)c3ccc(F)cc3)C2)n1 (stereo not drawn)	?	-12%	/	/	?
COc1ccc(Nc2cnc3ccc(-c4ccccc4OC)nn23)cc1	79µM*	-22%[88.5 µM]	-14%[70.6 µM]	?	?
CCc1cccc2c(C(CC(=O)NCC(C)C)c3cccc([N+](=O)[O-])c3)c[nH]c12 (stereo not drawn)	?	-18%	-1%	i	35µM*
COc1ccccc1C(=O)N1CCCn2nc(C)c(-c3ccnn3C(C)C)c21	-22%[172 µM]	i	-3%[70.6 µM]	i	?
Cc1ccc(-c2c(C(=O)NCCCc3ccccc3)nc3sccn23)cc1	18µM*	i	/	/	28µM*
Cc1nnc(CN2CCOc3c(O)cc(-c4ccccc4C)cc3C2)s1	?	i	-1%	i	?
O=C(NC1CC1)c1cn2cc(-c3cccc(C(F)(F)F)c3)sc2n1	?	0%	/	/	?
CC(=O)NC1CCN(C(=O)c2ccc(-c3cncnc3)cc2)CC1	-1%[172 µM]	4%[88.5 µM]	/	/	-11%[138 µM]
Cn1cc(-c2ccccc2Oc2ccccc2)c2nc(CN3CCOCC3)cn2c1=O	-7%[172 µM]	-1%[88.5 µM]	1%[70.6 µM]	i	89µM*
Clc1ccc(Oc2cccc(CN3CCN(C4CCNC4)CC3)c2)cc1 (stereo not drawn)	28µM*	-6%[11.5 µM]	3%	i	28µM*
O=c1ncn(CC2CC2)c2ccc(-c3ccc(Cl)cc3)nc12	-19%[172 µM]	-28%[88.5 µM]	-13%[70.6 µM]	i	?
CC1CCC2(CC1)NC(=O)N(CC(=O)Nc1ccc(F)c(Cl)c1)C2=O (stereo not drawn)	-27%	i	4%	i	-8%
COc1cccc(N2C(=O)NC(=NC3CCCCC3)C23CCCN(CC2CCCCC2)C3)c1 (stereo not drawn)	32µM*	i	/	/	28µM*
O=C(NC1CC1)c1cn2cc(-c3ccccc3)sc2n1	?	i	/	/	?
O=C1NC(=NC2CCCCC2)C2(CCN(CC3CCCCC3)C2)N1c1cc(F)cc(F)c1 (stereo not drawn)	32µM*	i	/	/	32µM*
SMILES	HEK293 tox	GPT2 inhibitor	NPR1 antag	FLuc inh	3T3 cytotox
CCc1cccc(NC(=O)c2ccc3c(c2)N(C)C2CCCCCN2C3=O)c1 (stereo not drawn)	35µM*	i	0%	?	?
O=C(c1cccc(F)c1)N1CCN(C(=O)c2nnn3c2COC(c2ccc(F)cc2)C3)CC1 (stereo not drawn)	?	i	?	i	-18%
COc1ccc(Nc2ccnc(N3CCC(NC(=O)C4CC4)CC3)n2)cc1	?	i	/	/	-20%
Cc1ccc(C2NC(=O)N(CC(=O)Nc3ccc(Br)cc3F)C3=C2C(=O)OC3)cc1 (stereo not drawn)	35µM*	-19%	-22%	i	?
Cc1nc([C@H]2CCN(Cc3ccc(C)c(C)c3)C[C@H]2NC(=O)C2CCOCC2)n[nH]1	-3%	-5%	/	/	?
COCCNC(=O)C1CCCN(Cc2cccc(-c3ccccc3OC)c2)C1 (stereo not drawn)	?	-3%	/	/	?
COC1CCN(c2cc(-c3ccsc3)nc3c(C)noc23)CC1	79µM*	i	-2%[70.6 µM]	i	?
CC(C)CCN(C1CCOCC1)C1CCN(Cc2ccc[nH]2)CC1	?	i	4%	i	-26%
Cc1ccc(C(=O)N2CCC3(CC2)NC(=O)N(c2ccc(F)cc2)N3)c(C)c1	?	?	1%	i	?
CC1(C(=O)Nc2ccccc2)COCc2cnc(Nc3ccccc3)nc21 (stereo not drawn)	79µM*	-18%[88.5 µM]	-15%[70.6 µM]	i	?
COc1ccc(C2Cn3nnc(C(=O)NC4CCCCCC4)c3CO2)cc1 (stereo not drawn)	?	1%	?	i	?
Cn1nc(C(=O)NC2CCCc3c2[nH]c2ccccc32)c2ccccc2c1=O (stereo not drawn)	35µM*	1%	-18%	i	?
COC(=O)[C@@H]1Cc2ncn(Cc3ccc(OC)cc3)c2CN1S(=O)(=O)c1ccc(F)cc1	-5%	?	3%	i	79µM*
CCN1c2cc(C(=O)Nc3ccc(C)cc3)ccc2C(=O)N2CCCCCC21 (stereo not drawn)	40µM*	-2%	-24%	?	?
Cc1ccc(-c2ccc(C(=O)NCCCn3ccnc3C(C)C)cn2)cc1C	40µM*	i[11.5 µM]	-5%	?	?
CC(C)c1noc(C2Cc3ccccc3N2C(=O)Nc2ccc3c(c2)OCCO3)n1 (stereo not drawn)	?	-10%	-14%	16µM*	?
